In PubChem BioAssay (EPA / NIEHS):
Results filed as inconclusive are left out. Active and inactive are the calls of the source. The calls were made as follows, unless noted: active = hit-call score of the fitted dose curve at least 0.9, where 1 is the maximum; inconclusive = response in the unintended direction; inactive = score below 0.9.

Assays:
[1] = target: THRA (gene 7067) (UniProt P10827); assay: TOX21_TRA_COA_Antagonist_Followup_ratio: Tox21 Thyroid Hormone Receptor alpha Antagonism through Coactivator Recruitment Follow-Up Assay, Ratio (AID 2283953)
THRA (gene 7067), sequence (P10827 whole entry, looked up, the tested form may be a part): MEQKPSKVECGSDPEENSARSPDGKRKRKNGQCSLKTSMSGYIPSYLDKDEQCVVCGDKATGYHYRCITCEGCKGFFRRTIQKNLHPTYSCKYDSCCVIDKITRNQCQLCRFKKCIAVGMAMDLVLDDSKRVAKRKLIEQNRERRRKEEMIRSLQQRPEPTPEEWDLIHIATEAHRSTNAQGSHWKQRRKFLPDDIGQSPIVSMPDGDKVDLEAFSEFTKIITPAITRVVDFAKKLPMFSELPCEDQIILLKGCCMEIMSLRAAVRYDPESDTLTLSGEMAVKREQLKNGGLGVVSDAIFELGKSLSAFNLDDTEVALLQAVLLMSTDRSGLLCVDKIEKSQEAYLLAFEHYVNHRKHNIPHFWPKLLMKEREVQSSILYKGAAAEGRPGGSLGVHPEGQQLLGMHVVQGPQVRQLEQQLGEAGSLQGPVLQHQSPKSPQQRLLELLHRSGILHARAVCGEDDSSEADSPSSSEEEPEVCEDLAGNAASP
In short: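 This follow-up to the GH3 luciferase screen checks specificity in a cell-free format. It measures SRC-2 coactivator peptide binding to TRα LBD by TR-FRET and scores loss of ratio signal relative to DMSO.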

[2] = target: THRB (gene 7068) (UniProt P10828); assay: TOX21_TRB_BLA_Antagonist_Followup_ratio: Tox21 Thyroid Hormone Receptor beta Antagonism Beta-lactamase (BLA) Follow-Up Assay, Ratio (AID 2283958)
THRB (gene 7068), sequence (P10828 whole entry, looked up, the tested form may be a part): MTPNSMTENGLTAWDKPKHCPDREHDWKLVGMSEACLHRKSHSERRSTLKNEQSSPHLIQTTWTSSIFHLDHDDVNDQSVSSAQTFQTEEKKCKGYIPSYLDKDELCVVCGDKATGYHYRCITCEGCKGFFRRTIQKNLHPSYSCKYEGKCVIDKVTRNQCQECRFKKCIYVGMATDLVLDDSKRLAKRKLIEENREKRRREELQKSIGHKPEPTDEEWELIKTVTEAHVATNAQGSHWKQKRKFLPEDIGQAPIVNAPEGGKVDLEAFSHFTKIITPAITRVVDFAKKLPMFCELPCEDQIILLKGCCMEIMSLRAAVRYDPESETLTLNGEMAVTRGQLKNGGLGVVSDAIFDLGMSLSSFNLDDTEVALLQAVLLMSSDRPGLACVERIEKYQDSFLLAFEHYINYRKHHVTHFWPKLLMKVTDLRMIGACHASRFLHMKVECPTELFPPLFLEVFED
In short: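 GAL4-DBD/human TRβ-LBD fusion in GeneBLAzer UAS-bla HEK293T cells, 3,000 cells/well in phenol red-free DMEM with 2% charcoal-stripped FBS; compounds at 11 concentrations in triplicate, 18 h at 37C. CCF4-AM substrate 2 h, 460:530 nm ratio relative to DMSO.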

[3] = TOX21_TRB_BLA_Antagonist_Followup_viability: Viability Assessment in the Tox21 Thyroid Hormone Receptor beta Antagonism Beta-lactamase (BLA) Follow-Up Assay (AID 2283961)
In short: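 ATP-based CellTiter-Glo luminescence (30 min, room temperature) run in the same wells as the TRβ-bla readout. Cells: GeneBLAzer HEK293T expressing GAL4-TRβ LBD, exposed 18 h at 37C to compounds at 11 concentrations in triplicate, stripped-serum medium.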

[4] = target: THRB (gene 7068) (UniProt P10828); assay: TOX21_TRB_COA_Antagonist_Followup_ratio: Tox21 Thyroid Hormone Receptor beta Antagonism through Coactivator Recruitment Follow-Up Assay, Ratio (AID 2283967)
In short: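 Test compound was incubated with 5.0 nM GST-TRβ LBD in 0.10% BSA. Then 200 nM fluorescein-SRC-2 peptide and 2 nM terbium anti-GST antibody were added. TR-FRET (520:495 nm) was measured and normalized to DMSO and T3 controls.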

[5] = target: PGR (gene 5241) (UniProt P06401); assay: TOX21_PR_BLA_Followup_Antagonist_ratio: Tox21 HEK293 Progesterone Receptor (PR) Antagonism Beta-lactamase Follow-Up Assay, Ratio (AID 2283934)
PGR (gene 5241), sequence (P06401 whole entry, looked up): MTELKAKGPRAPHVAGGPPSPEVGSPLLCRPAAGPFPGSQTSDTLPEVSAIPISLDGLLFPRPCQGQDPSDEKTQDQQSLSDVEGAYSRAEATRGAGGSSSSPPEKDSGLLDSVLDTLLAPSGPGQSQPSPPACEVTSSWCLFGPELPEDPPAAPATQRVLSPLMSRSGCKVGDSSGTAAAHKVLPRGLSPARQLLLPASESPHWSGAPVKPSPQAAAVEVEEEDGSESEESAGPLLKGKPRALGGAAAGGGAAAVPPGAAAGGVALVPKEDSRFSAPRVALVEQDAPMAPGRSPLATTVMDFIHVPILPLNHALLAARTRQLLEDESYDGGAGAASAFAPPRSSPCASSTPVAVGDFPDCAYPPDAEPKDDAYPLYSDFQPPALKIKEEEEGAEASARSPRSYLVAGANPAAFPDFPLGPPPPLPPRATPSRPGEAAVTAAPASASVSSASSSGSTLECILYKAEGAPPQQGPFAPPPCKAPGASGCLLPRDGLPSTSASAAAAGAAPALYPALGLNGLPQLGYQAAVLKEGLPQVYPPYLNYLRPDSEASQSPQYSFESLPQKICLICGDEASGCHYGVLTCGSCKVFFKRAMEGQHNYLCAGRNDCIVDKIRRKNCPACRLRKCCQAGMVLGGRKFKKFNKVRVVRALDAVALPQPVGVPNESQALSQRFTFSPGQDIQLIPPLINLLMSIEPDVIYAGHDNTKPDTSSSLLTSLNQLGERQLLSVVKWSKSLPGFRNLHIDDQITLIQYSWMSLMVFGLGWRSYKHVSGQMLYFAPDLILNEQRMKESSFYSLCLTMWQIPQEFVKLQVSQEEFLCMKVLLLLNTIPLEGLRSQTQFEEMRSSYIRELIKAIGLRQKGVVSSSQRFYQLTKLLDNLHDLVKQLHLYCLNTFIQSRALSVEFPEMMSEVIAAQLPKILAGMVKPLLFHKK
In short: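 PR-UAS-bla HEK293T cells in medium with 2% charcoal-stripped FBS were treated with compounds plus 1 nM (final) promegestone (R5020) for 16 hr at 37C. LiveBLAzer B/G FRET substrate was then added for 2 h at room temperature; signal is cleaved/uncleaved substrate ratio versus DMSO.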

[6] = TOX21_PR_BLA_Followup_Agonist_viability: Viability Assessment in the Tox21 HEK293 Progesterone Receptor (PR) Agonism Beta-lactamase Follow-Up Assay (AID 2283935);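 also: signal loss means lower viability so actives are cytotoxic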
In short: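 PR-UAS-bla HEK293T cells in 2% charcoal-stripped FBS medium, compound added after 6 hr plating, 16 hr at 37C/5% CO2. After bla FRET read, CellTiter-Glo added; luminescence read after 30 min at room temperature; signal loss marks cytotoxicity.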

[7] = target: PGR (gene 5241) (UniProt P06401); assay: TOX21_PR_LUC_Followup_Antagonist: Tox21 HEK293 Progesterone Receptor (PR) Antagonism Luciferase Follow-Up Assay (AID 2283938);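 also: curve fitted upward as signal gain over DMSO baseline despite antagonist label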
In short: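 Luminescence from ONE-Glo was measured 30 min after reagent addition, following 16 h exposure of HEK293-PR-A-luc cells (3,000/well, plated 5 h earlier) to DMSO-dissolved compounds at 37C; DMSO served as baseline.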

[8] = TOX21_PR_LUC_Followup_Antagonist_viability: Viability Assessment in the Tox21 HEK293 Progesterone Receptor (PR) Antagonism Luciferase Follow-Up Assay (AID 2283940)
In short: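 HEK293-PR-A-luc cells, precultured 5 days in assay medium with 10% charcoal-stripped FBS, were seeded at 3,000 cells/well, treated with compounds in DMSO for 16 h at 37C, and viability was read as cellular ATP by CellTiter-Glo luminescence.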

[9] = TOX21_PR_LUC_Followup_Agonist_viability: Viability Assessment in the Tox21 HEK293 Progesterone Receptor (PR) Agonism Luciferase Follow-Up Assay (AID 2283941);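 also: loss of signal means cytotoxicity so actives lower viability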
In short: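 HEK293-PR-A-luc cells, pre-cultured 5 days in 10% charcoal-stripped FBS, were seeded at 3,000 cells/well, rested 5 h at 37C, then given compound in DMSO for 16 h at 37C. Cellular ATP was read by CellTiter-Glo luminescence; signal loss indicates cytotoxicity.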

[10] = target: Thyroid hormone receptor alpha (Rattus norvegicus) + Thyroid hormone receptor beta (Rattus norvegicus) (UniProt P18113+P63059); assay: TOX21_TR_LUC_GH3_Antagonist_Followup: Tox21 GH3 Thyroid Hormone Receptor Antagonism Luciferase Follow-Up Assay (AID 2283942)
In short: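 Confirmatory qHTS, antagonist mode: T3 (1.0 nM final) + test cpd, 15 conc, 92 uM–5nM final, GH3 rat pituitary line, 24 h, 37C. Luc reporter, RLU vs DMSO.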

[11] = TOX21_PR_BLA_Followup_Antagonist_viability: Viability Assessment in the Tox21 HEK293 Progesterone Receptor (PR) Antagonism Beta-lactamase Follow-Up Assay (AID 2283936);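 also: hits lower the luminescence signal meaning cytotoxicity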
In short: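 PR-UAS-bla HEK293T cells (3,000/well, 2% charcoal-stripped FBS) given compound plus R5020 agonist, 16 h at 37C. CellTiter-Glo added after bla read, 30 min at room temperature; luminescence loss indicates cytotoxicity.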

[12] = CEETOX_H295R_OHPROG_noMTC: CeeTox H295R High-throughput Steroidogenesis Assay for OH-Progesterone (OHPROG), maximum tolerated concentration (MTC) filtered results only (AID 2283914; active = hit-call score of the fitted dose curve at least 0.9, where 1 is the maximum; inactive = score below 0.9); settings: actives raise or lower the signal
In short: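 Forskolin 10 uM, 48 h prestim → test cmpd in DMSO (0.1% final), 48 h → medium MTBE extraction → LC-MS/MS quant of 17alpha-OH-progesterone. Bidirectional fit vs DMSO; no MTT-based MTC filtering.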

[13] = CEETOX_H295R_ANDR_noMTC: CeeTox H295R High-throughput Steroidogenesis Assay for Androstenedione (ANDR), maximum tolerated concentration (MTC) filtered results only (AID 2283915; active = hit-call score of the fitted dose curve at least 0.9, where 1 is the maximum; inactive = score below 0.9); settings: actives raise or lower the signal
In short: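 H295R cells, passage 10 or below, prestimulated 48 h with 10 uM forskolin, then exposed 48 h to chemical in 0.1% DMSO. Medium androstenedione extracted with MTBE, quantified by HPLC-MS/MS; concentrations not MTC-filtered; bidirectional fit versus DMSO.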

[14] = CEETOX_H295R_CORTISOL_noMTC: CeeTox H295R High-throughput Steroidogenesis Assay for Cortisol, maximum tolerated concentration (MTC) filtered results only (AID 2283916; active = hit-call score of the fitted dose curve at least 0.9, where 1 is the maximum; inactive = score below 0.9); settings: actives raise or lower the signal
In short: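 Cortisol secretion measured by LC-MS/MS after 48 h chemical treatment (final 0.1% DMSO) of forskolin-primed (10 uM, 48 h) H295R cells; gain or loss fitted relative to DMSO, without maximum-tolerated-concentration filtering.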

[15] = CEETOX_H295R_CORTIC_noMTC: CeeTox H295R High-throughput Steroidogenesis Assay for Corticosterone (CORTIC), maximum tolerated concentration (MTC) filtered results only (AID 2283917; active = hit-call score of the fitted dose curve at least 0.9, where 1 is the maximum; inactive = score below 0.9); settings: actives raise or lower the signal
In short: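 Following OECD 456 with minor changes, H295R cultures received 10 uM forskolin for 48 h, then test chemical at 0.1% DMSO for 48 h. Media steroids were extracted and measured by LC-MS/MS.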

[16] = CEETOX_H295R_DOC_noMTC: CeeTox H295R High-throughput Steroidogenesis Assay for DOC, maximum tolerated concentration (MTC) filtered results only (AID 2283918; active = hit-call score of the fitted dose curve at least 0.9, where 1 is the maximum; inactive = score below 0.9); settings: actives raise or lower the signal
In short: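 11-Deoxycorticosterone secreted by human adrenal H295R cells quantified by HPLC-MS/MS after 48 h chemical exposure (0.1% DMSO), following 48 h 10 uM forskolin prestimulation. Concentrations not filtered by MTT-derived MTC; bidirectional fitting.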

[17] = CEETOX_H295R_ESTRADIOL_noMTC: CeeTox H295R High-throughput Steroidogenesis Assay for Estradiol, maximum tolerated concentration (MTC) filtered results only (AID 2283919; active = hit-call score of the fitted dose curve at least 0.9, where 1 is the maximum; inactive = score below 0.9); settings: actives raise or lower the signal
In short: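 H295R human adrenal cells pre-stimulated 48 h with 10 uM forskolin, then exposed 48 h to chemical (0.1% DMSO final). Estradiol in medium measured by HPLC-MS/MS after MTBE extraction and dansyl derivatization; bidirectional fit versus DMSO, concentrations not MTT-filtered.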

[18] = CEETOX_H295R_PROG_noMTC: CeeTox H295R High-throughput Steroidogenesis Assay for Progesterone (PROG), maximum tolerated concentration (MTC) filtered results only (AID 2283920; active = hit-call score of the fitted dose curve at least 0.9, where 1 is the maximum; inactive = score below 0.9); settings: actives raise or lower the signal
In short: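 H295R cells; forskolin 10 uM x 48 h prestim; test cpd 48 h, 0.1% DMSO final; media progesterone via LC-MS/MS; bidirectional fit vs DMSO; no MTT-based MTC filter applied.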

[19] = CEETOX_H295R_ESTRONE_noMTC: CeeTox H295R High-throughput Steroidogenesis Assay for Estrone, maximum tolerated concentration (MTC) filtered results only (AID 2283921; active = hit-call score of the fitted dose curve at least 0.9, where 1 is the maximum; inactive = score below 0.9); settings: actives raise or lower the signal
In short: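 H295R cells prestimulated 48 h with 10 uM forskolin, then exposed 48 h to chemical in 0.1% DMSO; medium estrone measured by HPLC-MS/MS after MTBE extraction and dansyl derivatization, fitted bidirectionally versus DMSO without MTT-based MTC filtering.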

[20] = CEETOX_H295R_TESTO_noMTC: CeeTox H295R High-throughput Steroidogenesis Assay for Testosterone (TESTO), maximum tolerated concentration (MTC) filtered results only (AID 2283924; active = hit-call score of the fitted dose curve at least 0.9, where 1 is the maximum; inactive = score below 0.9); settings: actives raise or lower the signal
In short: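 H295R cells prestimulated 48 h with 10 uM forskolin, then exposed 48 h to chemicals in 0.1% DMSO final. Testosterone in medium quantified by MTBE extraction and HPLC-MS/MS; bidirectional fit versus DMSO, concentrations […] filtered by MTT-based maximum tolerated concentration.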

Q: Which outcome [1] does the source give for CC(C)c1c(C(=O)Nc2ccccc2)c(-c2ccccc2)c(-c2ccc(F)cc2)n1CC[C@@H](O)C[C@@H](O)CC(=O)O here?
A: inactive

Q: What about the outcome [2] of the same compound?
A: inactive

Q: What about the outcome [3] of the same compound?
A: inactive

Q: And the outcome [4]?
A: inactive

Q: What does the source list for C[C@]12CC[C@@H]3c4ccc(O)cc4CC[C@H]3[C@@H]1C[C@@H](O)[C@@H]2O?
A: AC50 [5]: 17.1 µM (active); outcome [6]: inactive; AC50 [7]: 26 µM (active); outcome [8]: inactive; outcome [9]: inactive

Q: Which AC50 [10] does the source give for COc1ccccc1NC(=O)c1cc2ccccc2cc1O here?
A: 27.2 µM (active)

Q: What about the AC50 [2] of the same compound?
A: 38.3 µM (active)

Q: And the AC50 [3]?
A: 28.3 µM (active)

Q: With O=c1cc(-c2ccccc2)oc2ccc3ccccc3c12 as the compound, how does the outcome [10] read?
A: inactive

Q: What about the outcome [1] of the same compound?
A: inactive

Q: What about the outcome [3] of the same compound?
A: inactive

Q: What about the outcome [4] of the same compound?
A: inactive

Q: With Nc1cc(Cl)c(-c2cc(Cl)c(N)cc2Cl)cc1Cl as the compound, how does the AC50 [10] read?
A: 58.1 µM (active)

Q: What about the outcome [1] of the same compound?
A: inactive

Q: What about the AC50 [2] of the same compound?
A: 6.14 µM (active)

Q: What about the AC50 [3] of the same compound?
A: 60.1 µM (active)

Q: What about the outcome [4] of the same compound?
A: inactive

Q: What does the source list for C[C@]12CC[C@@H]3c4ccc(O)cc4CC[C@H]3[C@@H]1CC[C@@H]2OC(=O)CCC1CCCC1?
A: AC50 [5]: 1.01 µM (active); outcome [6]: inactive; outcome [11]: inactive; outcome [7]: inactive

Q: For Clc1ccc(Nc2nnc(Cc3ccncc3)c3ccccc23)cc1, which outcome [10] is on record?
A: inactive

Q: What about the outcome [1] of the same compound?
A: inactive

Q: What about the outcome [2] of the same compound?
A: inactive

Q: For Nc1ccn([C@@H]2O[C@H](CO)[C@@H](O)C2O)c(=O)n1 (some centres not stated), which outcome [10] is on record?
A: inactive

Q: What about the outcome [1] of the same compound?
A: inactive

Q: And the outcome [2]?
A: inactive

Q: What about the outcome [3] of the same compound?
A: inactive

Q: What about the outcome [4] of the same compound?
A: inactive

Q: Which AC50 [12] does the source give for C/C=C/C(=O)C1=C(C)CCCC1(C)C here?
A: 37.1 µM (active)

Q: What about the AC50 [13] of the same compound?
A: 31.3 µM (active)

Q: What about the outcome [14] of the same compound?
A: inactive

Q: And the outcome [15]?
A: inactive

Q: And the AC50 [16]?
A: 12.2 µM (active)

Q: And the outcome [17]?
A: inactive

Q: And the AC50 [18]?
A: 10.6 µM (active)

Q: And the outcome [19]?
A: inactive

Q: And the outcome [20]?
A: inactive
